# Calls of active or inactive are those of the source. Rule for the calls: active = hit-call score of the fitted dose curve at least 0.9, where 1 is the maximum; inactive = score below 0.9. Peptide text beside a SMILES is read from it.
# Test: CCTE_Shafer_MEA_acute_synchrony_index: CCTE's Neural Acute Assay for Synchrony, Shafer Lab (AID 2284027);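 note: fitted for loss of signal so actives lower synchrony relative to DMSO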
# Method: CCTE_Shafer_MEA_acute assay is conducted using Axion Biosystems 48 well microelectrode array (MEA) plates and Maestro recording system. Each well of the MEA plate contains a grid of 16 microelectrodes embedded in the culture surface. Electrically active cells, such as neurons, can be cultured over the electrodes, and electrical activity in these cells can be recorded extracellularly. The spontaneous firing of neurons is captured from each electrode on a microsecond timescale providing both temporally and spatially precise data. […] The CCTE_Shafer_MEA_acute assay uses primary cultures of rat cortical neurons. As these cultures mature over time, neural networks develop functional activity and form cohesive networks in which electrical activity can be highly coordinated. Baseline 40-minute recordings are made on days post-plating 13 or 15, followed by a secondary 40-minute recording after chemical exposure.CCTE_Shafer_MEA_acute_synchrony_index is a component of the CCTE_Shafer_MEA_acute assay. It measures the synchrony of the neural network as a unitless measure between 0 (low synchrony) to 1 (high synchrony) during a recording in a microelectrode array (MEA) using Axion Biosystems Maestro 768 channel amplifier with the AxIS adaptive spike detector. The recordings before and after chemical treatment are used to calculate a percent change in the synchrony index in each well.Data from the assay component CCTE_Shafer_MEA_acute_synchrony_index was analyzed into 1 assay endpoint. This assay endpoint, CCTE_Shafer_MEA_acute_synchrony_index, was analyzed in the negative analysis fitting direction relative to DMSO as the negative control and baseline of activity. Using a type of functional reporter, gain or loss-of-signal activity can be used to understand electrical activity.
# Spontaneous activity in the cortical cultures was recorded using an Axion Biosystems Maestro 768 channel amplifier and Axion Integrated Studios (AxIS) v1.8 (or later) software. The amplifier recorded from all channels simultaneously (gain = 1200 x; sampling rate = 12.5 kHz/channel): raw signals were filtered with a Butterworth band-pass filter (300-5000 Hz), which filters out slower local field potentials leaving only fast potentials, i.e., "spikes", arising from extracellular currents associated with action potentials (Pine 2006; Wheeler and Nam 2011). On-line spike detection of filtered signals was conducted with the AxIS adaptive spike detector, using a threshold of 8x the root mean squared (rms) noise on each channel. Any electrodes with rms noise levels greater than 5 uV were grounded (e.g., no data were recorded). Once grounded, an electrode was grounded for the duration of the experiment. All recordings were conducted at 37 C. Wells were deemed usable if on the day of the exposure >/= 10 electrodes were active (defined as >/= 5 spikes/min). On DIV 13 or 15, a minimum of three wells from one cortical culture preparation were treated with each compound (0.03-40 uM). Prior to recording baseline activity, each mwMEA plate was placed in the Maestro at 37 C and allowed to sit for 20 min while firing rates stabilized. Baseline activity (40 min) was recorded before the addition of each compound. An additional 40 min of spontaneous activity was recorded in the presence of each compound. Changes in network parameters relative to baseline were assessed following compound treatment.
Structure (SMILES),AC50,outcome
CCCCCCCCCCCC(=O)N(C)CC(=O)O,21.9 µM (active),
CC(CCC(=O)O)(c1ccc(O)cc1)c1ccc(O)cc1,,inactive
COC(=O)[C@H](Cc1ccccc1)NC(=O)[C@@H](N)CC(=O)O (H-Asp-Phe-OMe),,inactive
CC1(C)CC(O)CC(C)(C)N1[O],,inactive
CCCC(C)C(=O)OCC (stereo not drawn),,inactive
CC(C)C(=O)OCCc1ccccc1,,inactive
Nc1nc(N)nc(-c2ccccc2)n1,,inactive
Cc1c(C(=O)c2c[nH]n(C)c2=O)ccc(S(C)(=O)=O)c1C1=NOCC1,,inactive
Nc1cccc(N)n1,0.003 µM (active),
c1ccc(Nc2cccc3ccccc23)cc1,8.24 µM (active),
C1CNCCN1,,inactive
Oc1ccccc1Cc1ccccc1O,8.49 µM (active),
CC/C=C\CCOC(=O)c1ccccc1O,,inactive

# Source: PubChem BioAssay (EPA / NIEHS)
